# The full list was thinned out, with the strongest signals kept by preference.
# Experiments:
# Experiment in all cases: glycan array binding signal (z-score within array); higher = stronger binding
# Settings in all cases: glycan notation: IUPAC condensed, linker removed
# [1] = target: Fuc(a1-2)Gal(b1-3)GlcNAc(b1-3)GalNAc
# How it was run: (§1)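 From the Consortium for Functional Glycomics database, 3228 arrays were curated, keeping only those whose protein sequence was available. Binding is given as a within-array Z-score averaged across arrays sharing a protein sequence and across linkers. Negative Z-scores can be read as non-binding.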
# [2] = target: Fuc(a1-2)Gal(b1-4)[Fuc(a1-3)]GlcNAc(b1-2)[Fuc(a1-2)Gal(b1-4)[Fuc(a1-3)]GlcNAc(b1-4)]Man(a1-3)[Fuc(a1-2)Gal(b1-4)[Fuc(a1-3)]GlcNAc(b1-2)Man(a1-6)]Man(b1-4)GlcNAc(b1-4)GlcNAc
# How it was run: as §1
# [3] = target: Fuc(a1-2)Gal6S(b1-3)GlcNAc6S
# How it was run: as §1
# [4] = target: Fuc(a1-2)[Gal(a1-3)]Gal(b1-4)GlcNAc
# How it was run: as §1
# [5] = target: Fuc(a1-3)[Gal(b1-4)]GlcNAc(b1-2)Man(a1-3)[Fuc(a1-3)[Gal(b1-4)]GlcNAc(b1-2)Man(a1-6)]Man(b1-4)GlcNAc(b1-4)GlcNAc
# How it was run: as §1
# [6] = target: Fuc(a1-3)[Gal(b1-4)]GlcNAc(b1-4)Gal(b1-4)[Fuc(a1-3)]GlcNAc
# How it was run: as §1
# [7] = target: Fuc(a1-3)[GalNAc3S(b1-4)]GlcNAc
# How it was run: as §1
# Fuc(a1-4)GlcNAc = target: Fuc(a1-4)GlcNAc
# How it was run: as §1
# [8] = target: Gal(a1-3)Gal(b1-3)GlcNAc(b1-6)GalNAc
# How it was run: as §1
# [9] = target: Gal(a1-4)Gal(b1-4)GlcNAc(b1-2)Man(a1-3)[Gal(a1-4)Gal(b1-4)GlcNAc(b1-2)Man(a1-6)]Man(b1-4)GlcNAc(b1-4)GlcNAc
# How it was run: as §1
# [10] = target: Gal(b1-3)Gal(b1-4)GlcNAc(b1-2)Man(a1-3)[Gal(b1-3)Gal(b1-4)GlcNAc(b1-2)Man(a1-6)]Man(b1-4)GlcNAc(b1-4)GlcNAc
# How it was run: as §1
# [11] = target: Gal(b1-3)GalNAc(b1-4)[Neu5Ac(a2-3)]Gal(b1-4)Glc
# How it was run: as §1
# [12] = target: Gal(b1-3)GlcNAc(b1-2)Man(a1-3)[GlcNAc(b1-4)][Gal(b1-3)GlcNAc(b1-2)Man(a1-6)]Man(b1-4)GlcNAc(b1-4)GlcNAc
# How it was run: as §1
# [13] = target: Gal(b1-3)[Fuc(a1-4)]GlcNAc
# How it was run: as §1
# [14] = target: Gal(b1-3)[Fuc(a1-4)]GlcNAc(b1-3)Gal(b1-4)GlcNAc
# How it was run: as §1
# [15] = target: Gal(b1-3)[Fuc(a1-4)]GlcNAc(b1-3)Gal(b1-4)[Fuc(a1-3)]GlcNAc
# How it was run: as §1
# [16] = target: Gal(b1-3)[Neu5Ac(a2-6)]GlcNAc(b1-6)Gal(b1-4)Glc
# How it was run: as §1
# [17] = target: Gal(b1-4)GlcNAc(b1-2)Man(a1-3)[Gal(b1-4)GlcNAc(b1-2)][GlcNAc(b1-4)]Man(b1-4)GlcNAc(b1-4)GlcNAc
# How it was run: as §1
# [18] = target: Gal(b1-4)GlcNAc(b1-2)[Gal(b1-4)GlcNAc(b1-4)]Man(a1-3)[Gal(b1-4)GlcNAc(b1-2)Man(a1-6)]Man(b1-4)GlcNAc(b1-4)GlcNAc
# How it was run: as §1
# [19] = target: Gal(b1-4)GlcNAc(b1-2)[Gal(b1-4)GlcNAc(b1-6)]Man(a1-6)[GlcNAc(b1-4)][Gal(b1-4)GlcNAc(b1-2)Man(a1-3)]Man(b1-4)GlcNAc(b1-4)GlcNAc
# How it was run: as §1
# [20] = target: Gal(b1-4)GlcNAc(b1-6)Gal(b1-4)GlcNAc
# How it was run: as §1
# [21] = target: Gal(b1-4)GlcNAc(b1-6)[Gal(b1-3)]GalNAc
# How it was run: as §1
# Gal(b1-4)GlcNAc6P = target: Gal(b1-4)GlcNAc6P
# How it was run: as §1
# Gal6S(b1-4)Glc6S = target: Gal6S(b1-4)Glc6S
# How it was run: as §1
# GlcA(b1-3)Gal = target: GlcA(b1-3)Gal
# How it was run: as §1
# [22] = target: GlcNAc(b1-2)Man(a1-3)[GlcNAc(b1-4)][GlcNAc(b1-2)Man(a1-6)]Man(b1-4)GlcNAc(b1-4)GlcNAc
# How it was run: as §1
# [23] = target: GlcNAc(b1-2)[GlcNAc(b1-6)]Man(a1-6)[GlcNAc(b1-2)Man(a1-3)][GlcNAc(b1-4)]Man(b1-4)GlcNAc(b1-4)GlcNAc
# How it was run: as §1
# [24] = target: GlcNAc(b1-3)[GlcNAc(b1-4)][GlcNAc(b1-6)]GlcNAc
# How it was run: as §1
# GlcNAc3Prop(b1-4)GlcNAc = target: GlcNAc3Prop(b1-4)GlcNAc
# How it was run: as §1
# Man(a1-2)Man(a1-3)Man = target: Man(a1-2)Man(a1-3)Man
# How it was run: as §1
# [25] = target: Man(a1-2)Man(a1-3)[Man(a1-2)Man(a1-6)]Man
# How it was run: as §1
# [26] = target: Man(a1-2)Man(a1-3)[Man(a1-6)]Man(a1-6)[Man(a1-2)Man(a1-3)]Man(b1-4)GlcNAc(b1-4)GlcNAc
# How it was run: as §1
# [27] = target: Neu5Ac(a2-3)Gal(b1-4)GlcNAc(b1-2)Man
# How it was run: as §1
# [28] = target: Neu5Ac(a2-3)Gal(b1-4)GlcNAc(b1-3)[Neu5Ac(a2-3)Gal(b1-4)GlcNAc(b1-6)]GalNAc
# How it was run: as §1
# [29] = target: Neu5Ac(a2-6)Gal(b1-4)GlcNAc(b1-2)Man(a1-3)Man(b1-4)GlcNAc(b1-4)GlcNAc
# How it was run: as §1
# [30] = target: Neu5Ac(a2-6)Gal(b1-4)GlcNAc(b1-2)Man(a1-3)[GlcNAc(b1-2)Man(a1-6)]Man(b1-4)GlcNAc(b1-4)GlcNAc
# How it was run: as §1
# [31] = target: Neu5Ac(a2-6)Gal(b1-4)GlcNAc(b1-2)Man(a1-3)[Man(a1-6)]Man(b1-4)GlcNAc(b1-4)GlcNAc
# How it was run: as §1
# [32] = target: Neu5Ac(a2-6)Gal(b1-4)GlcNAc(b1-2)Man(a1-3)[Neu5Ac(a2-6)Gal(b1-4)GlcNAc(b1-2)Man(a1-6)]Man(b1-4)GlcNAc(b1-4)GlcNAc
# How it was run: as §1
# [33] = target: Neu5Ac(a2-6)Gal(b1-4)GlcNAc(b1-2)Man(a1-3)[Neu5Ac(a2-6)Gal(b1-4)GlcNAc(b1-2)Man(a1-6)]Man(b1-4)GlcNAc(b1-4)[Fuc(a1-6)]GlcNAc
# How it was run: as §1
# [34] = target: Neu5Ac(a2-6)Gal(b1-4)GlcNAc(b1-2)Man(a1-6)[Gal(b1-4)GlcNAc(b1-2)Man(a1-3)]Man(b1-4)GlcNAc(b1-4)GlcNAc
# How it was run: as §1
# [35] = target: Neu5Ac(a2-6)Gal(b1-4)GlcNAc(b1-3)[Neu5Ac(a2-6)Gal(b1-4)GlcNAc(b1-6)]GalNAc
# How it was run: as §1
# [36] = target: Neu5Gc(a2-6)Gal(b1-4)GlcNAc
# How it was run: as §1
binder,measurement,setting,value
"Calsepa (Calystegia sepium), P93114 (protein) MAVPMDTISGPWGNNGGNFWSFRPVNKINQIVISYGGGGNNPIALTFSSTKADGSKDTITVGGGGPDSITGTEMVNIGTDEYLTGISGTFGIYLDNNVLRSITFTTNLKAHGPYGQKVGTPFSSANVVGNEIVGFLGRSGYYVDAIGTYNRHK",glycan array binding signal (z-score),[1],-0.268
same,glycan array binding signal (z-score),[2],-0.257
same,glycan array binding signal (z-score),[3],-0.26
same,glycan array binding signal (z-score),[4],-0.249
same,glycan array binding signal (z-score),[5],-0.082
same,glycan array binding signal (z-score),[6],-0.253
same,glycan array binding signal (z-score),[7],-0.265
same,glycan array binding signal (z-score),Fuc(a1-4)GlcNAc,-0.244
same,glycan array binding signal (z-score),[8],-0.269
same,glycan array binding signal (z-score),[9],3.47
same,glycan array binding signal (z-score),[10],3.79
same,glycan array binding signal (z-score),[11],-0.253
same,glycan array binding signal (z-score),[12],4.21
same,glycan array binding signal (z-score),[13],-0.25
same,glycan array binding signal (z-score),[14],-0.252
same,glycan array binding signal (z-score),[15],-0.253
same,glycan array binding signal (z-score),[16],-0.248
same,glycan array binding signal (z-score),[17],5.25
same,glycan array binding signal (z-score),[18],-0.045
same,glycan array binding signal (z-score),[19],3.71
same,glycan array binding signal (z-score),[20],-0.251
same,glycan array binding signal (z-score),[21],-0.249
same,glycan array binding signal (z-score),Gal(b1-4)GlcNAc6P,-0.27
same,glycan array binding signal (z-score),Gal6S(b1-4)Glc6S,-0.237
same,glycan array binding signal (z-score),GlcA(b1-3)Gal,-0.244
same,glycan array binding signal (z-score),[22],5
same,glycan array binding signal (z-score),[23],5.82
same,glycan array binding signal (z-score),[24],-0.241
same,glycan array binding signal (z-score),GlcNAc3Prop(b1-4)GlcNAc,-0.246
same,glycan array binding signal (z-score),Man(a1-2)Man(a1-3)Man,-0.248
same,glycan array binding signal (z-score),[25],-0.251
same,glycan array binding signal (z-score),[26],-0.239
same,glycan array binding signal (z-score),[27],-0.255
same,glycan array binding signal (z-score),[28],-0.273
same,glycan array binding signal (z-score),[29],6.79
same,glycan array binding signal (z-score),[30],3.81
same,glycan array binding signal (z-score),[31],3.86
same,glycan array binding signal (z-score),[32],4.29
same,glycan array binding signal (z-score),[33],0.514
same,glycan array binding signal (z-score),[34],4.01
same,glycan array binding signal (z-score),[35],-0.274
same,glycan array binding signal (z-score),[36],-0.247

# From the supplement of paper PMC8728848
